From PubChem
CYP2C9 activ: activators of human CYP2C9; recombinant CYP2C9, luciferin-H conversion, luminescence; stronger effect = higher value; factor 1 = untreated enzyme, 0 = blocked; activation factor at 5 µM; 96,000 tested, 1.4% active;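 active means activation factor of 2 or more for CYP2C9 at a 5 µM dose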
Target sequence (P11712 whole entry, looked up): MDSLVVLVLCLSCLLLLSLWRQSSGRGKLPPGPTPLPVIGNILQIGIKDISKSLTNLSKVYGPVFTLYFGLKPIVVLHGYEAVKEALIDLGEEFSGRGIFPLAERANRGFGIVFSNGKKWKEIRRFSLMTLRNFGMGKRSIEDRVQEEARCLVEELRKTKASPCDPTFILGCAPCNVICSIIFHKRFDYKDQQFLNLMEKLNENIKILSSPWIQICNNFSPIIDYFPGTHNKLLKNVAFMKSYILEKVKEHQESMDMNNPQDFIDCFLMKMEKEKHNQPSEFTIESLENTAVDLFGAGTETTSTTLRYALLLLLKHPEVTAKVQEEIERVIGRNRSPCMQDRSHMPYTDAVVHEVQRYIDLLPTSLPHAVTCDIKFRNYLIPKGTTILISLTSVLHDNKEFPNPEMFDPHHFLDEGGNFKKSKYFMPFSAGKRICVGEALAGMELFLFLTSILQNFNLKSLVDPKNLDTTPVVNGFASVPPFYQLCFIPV
PostGolgi ctrl: inhibits growth of the yeast control strain. 98,000 tested, 5% active. inhibition, % at 10 µM. AID 738. efflux-deficient yeast background strain, growth absorbance A615, 16 h
PostGolgi yeast: growth inhibition of a yeast mutant, post-Golgi transport screen; post-Golgi transport phenotypic cell assay; inhibition, % at 10 µM; 98,000 tested, 0.9% active; AID 739;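 further: yeast cells grown in 1536-well plates; yeast grown about 18 h at 30C before absorbance read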
CYP2C19 inhib: blocks human cytochrome P450 2C19. 96,000 tested, 21% active. inhibition, % at 5 µM. CYP2C19 Supersomes, luciferin-H EGE luminescence, 30 min;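 active means CYP2C19 inhibition above a set limit at 5 µM in the primary screen, cut at about 50% in these data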
CYP2C19 act: increases human CYP2C19 enzyme activity; activation factor at 5 µM; P33261; recombinant CYP2C19, luciferin-H EGE luminescence; stronger effect = higher value; 0 = fully inhibited enzyme, 1 = untreated enzyme; AID 1025; 96,000 tested, under 10 active;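 active means activation factor of at least 2 at 5 µM in the primary screen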
CYP2C9 inh: inhibitors of human CYP2C9 | CYP2C9 Supersomes, luciferin-H conversion, luminescence | inhibition, % at 5 µM | P11712 | 96,000 tested, 20% active;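 active means blocking of liver enzyme CYP2C9 beyond about 50% at 5 µM, limit read from the data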
Of the large screens only hits and unclear results are named; the others gave an inactive call. Only some compounds are listed: those with a hit (about 32% of all), similar ones and a draw of the others. Unless noted, no stated cut-off is given here; in the data, active means inhibition above about 30%; inactive means the rest.

C(=N\N1CCN(Cc2cccc3ccccc23)CC1)/c1cccnc1	none
O=C(Nc1nc(-c2ccccn2)cs1)c1ccc(Br)s1	none
COc1ccc(-c2nnc3sc(-c4ccccc4OC)nn23)cc1	none (no result: PostGolgi ctrl, PostGolgi yeast)
COc1ccc(N2CCN(c3cc(C)c4ccc(O)cc4n3)CC2)cc1	none (no result: CYP2C9 activ, CYP2C19 inhib, CYP2C19 act, CYP2C9 inh)
Cc1ccc2oc(C(Cl)(Cl)Cl)cc(=O)c2c1	CYP2C19 inhib 53.4
COc1cc(OC)cc(C(=O)NC(C(=O)NCCN(C)C)C23CC4CC(CC(C4)C2)C3)c1 (stereo unspecified)	CYP2C19 inhib 93.2
COc1ccc(C2CC(c3ccccc3)=NN2c2ccc(/C=N/NC(=O)c3ccncc3)cc2)cc1 (stereo unspecified)	CYP2C9 inh 56
O=C1Nc2ccccc2OC1CC(=O)N1CCN(c2cccc(C(F)(F)F)c2)CC1 (stereo unspecified)	CYP2C9 inh 72
COC(=O)c1ccc(C(=O)OC)c(NC(=O)CN2CCN(c3ccccc3)CC2)c1	none
CCCOc1ccc(C(=O)N2CC3(CC(c4cccc(NC(=O)[C@@H]5CCC(=O)N5)c4)=NO3)C[C@H]2C(=O)NC2(C(N)=O)CC2)cc1 (stereo partly specified)	none
CCN(CC)c1ncnc2c1sc1nc(N3CCOCC3)c3c(c12)CCC3	none
Cc1cc(NC(=O)CN2CCC(n3nnc4cc(C(F)(F)F)ccc43)CC2)no1	CYP2C19 inhib 78, CYP2C9 inh 86
CC(=O)c1cccc(NC(=O)CN(c2ccccc2F)S(C)(=O)=O)c1	CYP2C19 inhib 54
O=C(O)CCCn1nc(-c2ccccc2)c2ccccc21	none
Cc1ccc(-n2nc(C)cc2NC(=O)c2ccc(C)s2)cc1	CYP2C19 inhib 76.3
N#CCCS(=O)(=O)c1nnnn1-c1ccccc1	none (no result: PostGolgi ctrl, PostGolgi yeast)
OCCCc1nc2n(n1)C(c1ccccc1Cl)C=C(c1cccs1)N2 (stereo unspecified)	CYP2C9 inh 51
CC(C)(C)NC(=O)Cn1cc(C#N)c2cc(Br)ccc21	CYP2C19 inhib 88
CC(C)C[C@H](NC(=O)Nc1ccc(S(N)(=O)=O)cc1)C(=O)O	none
Cc1ccccc1S(=O)(=O)Oc1ccccc1C(=O)Oc1ccccc1	CYP2C9 inh 50
O=C(CO/N=C/c1cccc([N+](=O)[O-])c1)Nc1ccc2ccccc2c1	CYP2C9 inh 88
CCOC(=O)N1CCN(C(=O)CN(c2ccc(Cl)c(C(F)(F)F)c2)S(C)(=O)=O)CC1	CYP2C19 inhib 56
CCCn1nc(NC(=O)c2ccncc2)c2cc3ccccc3nc21	CYP2C19 inhib 93, CYP2C9 inh 95
C[C@H](N)c1nnc(SCc2c(Cl)cccc2Cl)o1	CYP2C19 inhib 99, CYP2C9 inh 58
COc1cc(C2CC(=O)N(CC(=O)NCc3ccco3)c3ccccc3S2)cc(OC)c1OC (stereo unspecified)	CYP2C19 inhib 65, CYP2C9 inh 71
Cc1ccc(NC(=O)N2CCC(O)(c3ccc(Cl)cc3)CC2)cc1	CYP2C19 inhib 95.6, CYP2C9 inh 70.7
Cc1ccc2c(CC(=O)N3CCN(S(=O)(=O)c4cccs4)CC3)coc2c1	CYP2C19 inhib 92, CYP2C9 inh 80
O=S(=O)(NCc1cccs1)c1cccc(S(=O)(=O)N2CCCCC2)c1	CYP2C19 inhib 52
Cc1cc(C)nc(SCc2nnc(SCC(=O)Nc3cc(C(F)(F)F)ccc3Cl)o2)n1	CYP2C9 activ 2, CYP2C19 inhib 80
O=C(c1ccco1)N1CCN(C(=O)c2cnn3c(C(F)(F)F)cc(-c4cccs4)nc23)CC1	none
O=C(O)c1ccc(COc2c(F)c(F)c(F)c(F)c2F)o1	none (no result: CYP2C9 activ, CYP2C19 inhib, CYP2C19 act, CYP2C9 inh)
OC(COc1ccc(Cl)c2ccccc12)CN1CCN(c2ccccn2)CC1 (stereo unspecified)	PostGolgi ctrl 34, CYP2C19 inhib 92, CYP2C9 inh 59
N#Cc1ccc(-c2ccc(F)cc2)nc1Oc1ccc(Cl)c(Cl)c1	none
COc1cccc(CNC(=O)c2cc3ccccn3n2)c1	CYP2C19 inhib 66
Cc1cccc(Oc2ncc(-c3ccc(Cl)cc3)cn2)c1C	PostGolgi ctrl 36
Cc1cc(C)cc(NC(=O)N2CCCC2C(=O)Nc2ccc(-n3cnnn3)cc2)c1 (stereo unspecified)	CYP2C19 inhib 83
O=c1[nH]c2ccsc2c(=O)n1-c1ccc(F)c(Cl)c1	none
O=C(OCc1nnc(-c2ccccc2)o1)c1cn(-c2ccccc2)nc1-c1ccccc1	CYP2C19 inhib 55, CYP2C9 inh 91
CCOc1ccc(CCNC(=O)Cn2c(-c3nonc3N)nc3ccccc32)cc1OCC	CYP2C9 inh 69.6
C(=N\n1cnnc1)/c1ccc(OCc2ccccc2)cc1	CYP2C19 inhib 70, CYP2C9 inh 81
CSc1cc(C)n(-c2ccc(Cl)cc2)c(=S)c1C(C)=O	none
c1ccc(-n2nnnc2NC2CCCCC2)cc1	none
CC(NC(=O)Cc1cccs1)c1ccncc1 (stereo unspecified)	CYP2C19 inhib 64, CYP2C9 inh 66
COc1ccccc1OCC(=O)N1CCN(c2ccccc2OC)CC1	none
Cc1ccc(C)c(N2CCN(c3ncnc4c3cnn4-c3ccccc3)CC2)c1	none
O=c1c2ccccc2nc(SCc2ccc([N+](=O)[O-])cc2)n1-c1ccccc1	none
COC(=O)C1CCN(Cc2ccc(C)cc2)CC1	CYP2C19 inhib 85
C=CCN(C(=O)CCC(=O)Nc1cc(C)on1)C(C(=O)NC(C)(C)C)c1cccc(OC)c1OC (stereo unspecified)	none
CC1(C)NC(=O)N(CNc2cc(Cl)ccc2Cl)C1=O	CYP2C9 activ 3.1, CYP2C19 inhib 88
COc1ccc(OCCSc2ncn[nH]2)cc1	none
COc1ccc(NC(=O)CN2CCN(Cc3ccc4c(c3)OCO4)CC2)cc1OC	none
Cc1[nH][nH]c(=O)c1C(c1ccc(-c2ccc(Cl)cc2Cl)o1)c1c(C)[nH][nH]c1=O	CYP2C19 inhib 74
CC(=O)c1cnc2nc(C(F)(F)F)nn2c1C	none
Cc1ccc(NC(=O)c2c(C(F)(F)F)nn(C)c2SCc2ccc(Cl)cc2)cc1C	CYP2C19 inhib 64.8, CYP2C9 inh 99.5
CCOC(=O)C1=C(C)Nc2nc3ccccc3n2C1c1ccncc1 (stereo unspecified)	CYP2C19 inhib 54, CYP2C9 inh 54
O=C(CSc1nnnn1-c1ccccc1)NC(=O)Nc1ccc2c(c1)OCCO2	none
Cc1nc2scc(-c3ccccc3)c2c(=O)n1N	none
O=C(NCCN1CCOCC1)C1CCC(=O)N1C1CCCCC1 (stereo unspecified)	none
COc1ccccc1NC(=O)CN1CCC(C(=O)c2ccc(F)cc2)CC1	PostGolgi ctrl 32.4, CYP2C19 inhib 52.1
COc1ccc(Cc2nc(-c3cccc(C)c3)no2)cc1	none
CC(C)C(=O)Nc1ccc(C(=O)NNC(=O)c2ccco2)cc1	none
O=C(Nc1cccc(-c2cn3cccnc3n2)c1)c1ccco1	none
